Assay outcomes deposited in PubChem BioAssay by several laboratories.
Mtb betalactam – beta-lactam sensitization of Mtb H37Rv, H37Rv; inhibition, % at 25 µM; M. tuberculosis H37Rv growth with meropenem, percent inhibition; 330,000 compounds, 0.27% hits; call rule not given here;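 also: growth measured after seven days incubation then overnight dye step; 0% = bacteria only wells and 100% = bacteria with antibiotic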
Rv3671c inh – Rv3671c serine protease inhibitors, primary screen, biochemical, fluorescence polarization, M. tuberculosis H37Rv; 320,000 compounds, 0.048% hits; inhibition, % at 5.96 µM; P9WHR9; in the data active = inhibition above about 38%;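 also: extracellular domain of Rv3671c used as enzyme; 0% = enzyme with DMSO and 100% = no enzyme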
GDH-TPI inh – GDH-TPI coupling enzyme inhibitors, primary screen, artefact control for M. tuberculosis FBA inhibitor project, biochemical, absorbance, full deck; GDH-TPI coupled enzyme counterscreen, NADH absorbance; inhibition, % at 4.8 µM; 360,000 compounds, 1.2% hits; AID 588335, 2011; in the data active = inhibition above about 30%;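 also: 0% = DMSO wells and 100% = wells lacking the enzyme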
UGM FP inh – M. tuberculosis UGM enzyme inhibitors, primary screen, biochemical, fluorescence polarization, single point | UDP-galactopyranose mutase (Mycobacterium tuberculosis (strain ATCC 25618 / H37Rv)), … | purified UGM, fluorescence polarization probe displacement | inhibition, % at 10 µM | 320,000 compounds, 0.06% hits; in the data active = inhibition above about 10%, passing the limit was not always enough
Target sequence (P9WIQ1 whole entry, looked up): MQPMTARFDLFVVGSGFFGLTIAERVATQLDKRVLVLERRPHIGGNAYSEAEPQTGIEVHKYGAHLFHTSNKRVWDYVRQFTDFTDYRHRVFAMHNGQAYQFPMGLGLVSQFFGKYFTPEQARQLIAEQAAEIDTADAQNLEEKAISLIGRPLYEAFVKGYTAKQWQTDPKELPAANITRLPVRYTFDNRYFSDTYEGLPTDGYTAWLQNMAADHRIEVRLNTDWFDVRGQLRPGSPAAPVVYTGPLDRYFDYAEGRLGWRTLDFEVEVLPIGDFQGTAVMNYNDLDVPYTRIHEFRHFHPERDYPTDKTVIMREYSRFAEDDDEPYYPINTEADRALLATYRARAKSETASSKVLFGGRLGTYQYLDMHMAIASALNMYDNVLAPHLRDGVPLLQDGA
SSB-PriA inh – inhibitors of Klebsiella pneumoniae PriA binding to SSB C-terminal tail, primary screen, biochemical, AlphaScreen. 430,000 compounds, 0.6% hits. inhibition, % at 33 µM. AlphaScreen SSBct-PriA binding, biotinylated peptide. PriA–SSB C-terminal tail interaction (Klebsiella pneumoniae); in the data active = inhibition mostly above about 37%, no sharp cut-off; inactive = mostly below about 20%;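 also: plate controls were negative control peptide for no effect and reference peptide for full effect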
FBA Mtb inh – Mtb FBA enzyme inhibitors, primary screen, biochemical, fluorescence, strain H37Rv | 360,000 compounds, 2.3% hits | purified M. tuberculosis FBA, fluorescence read-out | inhibition, % at 1 µM | AID 588726, 2011; in the data active = inhibition above about 27%;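 also: 0% = vehicle and 100% = reference inhibitor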
Starred values were filed as active, the others as inactive; x = not tested or not shown; ! = a repeat was not active. A selection: hits, their analogues and other compounds. The true share with any hit is near 3.2%.

SMILES	Mtb betalactam	Rv3671c inh	GDH-TPI inh	UGM FP inh	SSB-PriA inh	FBA Mtb inh
COc1ccc(C=NNC(=O)C(Cc2c[nH]c3ccccc23)NC(=O)OCC(C)C)cc1[N+](=O)[O-] (centres undefined)	x	x	x	x	4.7	x
Cc1ccc2[nH]c3c(=O)n4c(nc3c2c1)SCC4	2.0	-5.7	2.9	0.0	-22.1	14.2
O=C(CC1OC(=O)c2ccccc21)c1ccco1 (centres undefined)	5.0	3.3	41.4*	-7.5	-8.3	-2.5
O=C(COC(=O)c1cccc(Cl)c1)NC1CCS(=O)(=O)C1 (centres undefined)	-5.8	10.1	7.3	x	-4.7	3.0
Cc1cc(C(=O)Nc2nc(-c3ccccn3)cs2)c(C)s1	x	x	x	x	62.1	x
O=c1c2ccccc2[nH]c2ncccc12	x	x	x	x	0.0	x
CCOc1ccc(-c2csc(SCc3ccc(C(=O)NCc4ccccn4)o3)n2)cc1	x	x	x	x	14.0*	x
S=C(NCc1ccccc1)Nc1ccccc1	x	x	x	x	-7.0	x
Cc1ccccc1-c1nc(CSc2nc3c(c(=O)[nH]2)CCC3)c(C)o1	-3.4	-7.6	4.7	0.5	93.8*	3.0
COc1ccc(-c2cc(C(=O)NCCN3CCOCC3)c3ccccc3n2)cc1OC	-7.3	-8.7	15.6	-2.9	-3.8	0.2
COc1ccc(/C=N/NC(=O)c2[nH]c(C)c(C(=O)N/N=C/c3ccc(OC)cc3)c2C)cc1	-1.7	-3.4	100.0*	x	x	-2.6
CN1CCSc2ccc(C(=O)Nc3cccc(F)c3)cc21	29.0	-10.3	13.0	0.1	-7.3	21.3
Cn1nc(-c2ccccc2)c2nc3ccccc3nc21	26.2	4.4	-8.1	28.3*	-24.8	-1.7
Cc1ccc(C)c(-c2nnc(NC(=O)CSc3ccc(Cl)cc3)o2)c1	x	x	x	x	5.0	x
C=CC(=O)N1C/C(=C/c2ccccc2)C(=O)/C(=C\c2ccccc2)C1	x	x	31.6*	x	-1.6	1.4
COc1cc([N+](=O)[O-])cc2sc(NC(=O)c3ccc(S(=O)(=O)N(C)C4CCCC4)cc3)nc12	x	x	x	x	-6.0	x
O=C1C2C3C=CC(C4CC34)C2C(=O)N1N=Cc1ccc(-c2ccc(Cl)cc2[N+](=O)[O-])o1 (centres undefined)	x	x	x	x	33.2	x
COC(=O)c1cc2c(s1)=NC=NP=2(N1CCOCC1)N1CCOCC1	-1.6	-6.5	30.8*!	2.7	0.1	1.4
C=CCn1c(N)c(C(=O)NCC2CCCO2)c2nc3ccccc3nc21 (centres undefined)	4.1	-122.9	4.1	2.9	-24.4	144.2*
Cn1nc2c(c1NC(=O)COc1ccc(Cl)cc1Cl)CCC2	x	x	x	x	-10.0	x
CC(C)Sc1ccc(CC(=O)N2C3C=CCC2CC3)cc1 (centres undefined)	x	x	x	x	5.0	x
CCOc1cccc2sc(N(Cc3ccccc3)C(=O)CS(=O)(=O)c3ccc(F)cc3)nc12	x	x	x	x	0.0	x
Cc1ccc(NC(=S)Nc2ccc3nc(-c4ccccn4)c(-c4ccccn4)nc3c2)cc1C	6.5	-13.3	31.5*	3.1	6.2	-3.8
Cc1cc(N2CCCC2)nc(N2CCN(C(=O)c3cccc(C(F)(F)F)c3)CC2)n1	x	x	x	x	4.0	x
COC(=O)c1[nH]c2ccc(C)cc2c1NS(=O)(=O)c1ccc(OC)cc1OC	x	x	x	x	57.5*	x
SMILES	Mtb betalactam	Rv3671c inh	GDH-TPI inh	UGM FP inh	SSB-PriA inh	FBA Mtb inh
Cn1cc(C(=O)N/N=C/C(Br)=C\c2ccccc2)ccc1=O	x	2.1	32.2*	-2.4	x	-2.8
CC(C)C[C@@H](C(=O)NCc1ccco1)N1C(=O)N2CCc3c([nH]c4ccccc34)[C@@]2(C)C1=O	-3.7	-7.0	0.0	-0.4	19.4	-1.0
COc1ccc(-c2oc3ccc(-c4ccc5c(c4)OCO5)cc3c2C#CC2(O)CCCCC2)cc1	22.8	-45.7	54.3*	3.2	-0.1	44.7*
CCN(CC)CCn1cnc2c([nH]c3cccc(OC)c32)c1=O	-9.4	7.1	-6.4	0.3	-1.4	103.4*
C=CCNC(=O)CSc1nc2sc3c(c2c(=O)n1CCCOC)CCC3	-0.2	3.8	35.0*	1.8	-3.4	10.6
COc1ccc(NS(=O)(=O)c2nnc(NC(=O)c3ccccc3F)s2)cc1	11.3	1.4	-1.4	1.6	100.1*	3.3
COc1cc(NCCCCC(C)N)c2nccc(C)c2c1 (centres undefined)	x	x	5.3	x	x	-2.6
